MazF activator – MazEF (E. coli) toxin RNase activation. P0AE70. FAM/BHQ RNA-DNA oligo cleavage fluorescence, 5 h. activation, % at 20 µM. 350,000 compounds, 0.32% hits. AID 504720; in the data active = activation above about 50%
Target sequence (P0AE70 whole entry, looked up): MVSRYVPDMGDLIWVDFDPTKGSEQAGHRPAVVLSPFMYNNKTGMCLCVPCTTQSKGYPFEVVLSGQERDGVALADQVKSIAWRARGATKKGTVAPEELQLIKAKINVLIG
BoNT-F LC inh – blocks Botulinum neurotoxin F light chain protease; inhibition, % at 10 µM; Multiplex microsphere protease cleavage assay, flow cytometry; AID 588497; 360,000 compounds, 0.22% hits; in the data active = inhibition above about 35%, passing the limit was not always enough; inconclusive = no clear call, values can overlap the other calls; also: plate controls were buffer without enzyme for full effect and enzyme alone for no effect
Anthrax LF prot – anthrax lethal factor protease inhibition. P15917. multiplex microsphere protease cleavage assay, LF. inhibition, % at 10 µM. 360,000 compounds, 0.12% hits; also: plate controls were buffer without enzyme for full effect and enzyme alone for no effect
BoNT A protease – inhibitors of Botulinum neurotoxin A light chain protease | multiplex microsphere protease substrate cleavage, flow cytometry | inhibition, % at 10 µM | 360,000 compounds, 0.17% hits | AID 588499; also: plate controls were buffer without enzyme for full effect and enzyme alone for no effect
DUSP3 inh – blocks human VHR1 dual specificity phosphatase; 290,000 compounds, 0.52% hits; recombinant VHR phosphatase, pNPP absorbance; P51452; inhibition, % at 13.3 µM; AID 1654; in the data active = inhibition above about 50%
Target sequence (P51452 whole entry, looked up): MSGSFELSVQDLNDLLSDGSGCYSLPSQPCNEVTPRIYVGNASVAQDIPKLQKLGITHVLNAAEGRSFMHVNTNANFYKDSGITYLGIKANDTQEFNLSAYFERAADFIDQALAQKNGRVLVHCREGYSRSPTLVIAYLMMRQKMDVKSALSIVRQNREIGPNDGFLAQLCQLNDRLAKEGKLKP
Bead autofluor – counter-screen for toxin protease inhibitors: compound fluorescence | compound autofluorescence counterscreen, microsphere flow cytometry; hits give high values | fluorescence intensity (concentration not given with the values) | 360,000 compounds, 3.1% hits | AID 624483; in the data active = fluorescence intensity above about 16000; inconclusive = no clear call, values can overlap the other calls
Numbers without * were called inactive; i = inactive; ? = inconclusive; . = not tested or not shown. Compounds with a hit are over-represented: about 4% of the library has one in this group of screens. Rule as the data show it, unless noted: active = inhibition above about 30%; inconclusive = no clear call, values can overlap the other calls; inactive = below that.

SMILES	MazF activator	BoNT-F LC inh	Anthrax LF prot	BoNT A protease	DUSP3 inh	Bead autofluor
CC(Nc1nc(N2CCCCC2)nc2ccccc12)c1ccccc1 (stereo not given)	12.9	-4.7	-4.8	?	-2.5	21408*
Cc1ccc(Nc2ncccc2C(=O)NCc2cccs2)c(C)c1	5.0	-9.9	-4.3	?	18.6	21631*
Cc1ccc2c3c(c(SCC(=O)Nc4nonc4C)nc2c1)CCCC3	47.0	-0.6	-2.8	?	11.9	23233*
O=C(NC1CCCC1)C(c1ccccc1)N(C(=O)c1csnn1)C1CCCC1 (stereo not given)	7.0	-6.6	7.6	-3.1	13.0	3344
Cc1ccc(-n2nc3c(N4CCC(C(=O)NCc5ccccc5C)CC4)nnc(C)c3c2C)cc1	8.7	9.8	0.9	-3.8	1.8	16178*
COc1cc2[nH]c(C(=O)Nc3ccc(F)cc3)cc2c(OC)c1OC	.	4.2	3.2	1.3	52.6*	3134
COCCn1nnnc1CN1CCC(NC(=O)c2ccc(Br)cc2)CC1	1.1	-2.0	-3.1	0.3	31.2	3728
CN(C)C(=O)c1noc2cc([N+](=O)[O-])ccc12	4.9	-3.6	-6.6	-1.3	12.7	16570*
CCOc1cc(NC(=S)NCCCN2CCOCC2)c(OCC)cc1NC(=O)C1CC1	-4.2	-4.8	1.2	0.2	-4.4	1948
O=C(O)CCCC(=O)Nc1ccc(Cl)cc1	-4.2	-0.1	0.3	1.4	34.0	3294
COC(=O)[C@]1(C)N[C@H](CN(C)C(=O)NC(C)C)[C@@H]2C(=O)N(C)C(=O)[C@@H]21	-1.1	-6.0	0.7	-0.2	.	3587
O=[N+]([O-])c1ccc(O)c(C2CCCCC2)c1	-0.4	3.6	-10.9	-0.2	.	3823
CCOc1ccc(NC(=O)CSc2nnc(CCNC(=O)c3ccc(OC)cc3)n2C)cc1	9.4	-0.3	1.7	?	5.7	16470*
CCOc1ccc(/C=N/n2nnnc2N)cc1O	6.5	0.0	-10.6	-0.3	-34.4	6085
COCCNC(=O)c1cc2cc(Br)cc(OC)c2oc1=O	-8.5	-4.4	0.9	?	20.7	21622*
c1ccc(COCCN2CCN(CCOCc3ccccc3)CC2)cc1	-2.1	-0.6	-5.0	-1.7	-14.9	16853*
N#Cc1cc2ccccc2nc1SCC(=O)Nc1ccccc1N1CCOCC1	50.8*	-3.1	-0.4	-0.6	3.6	11422
O=C(Nc1ccccc1Oc1cccnc1)C1CCCN(Cc2ccc(F)cc2)C1 (stereo not given)	-1.4	-4.3	3.4	1.2	57.1*	5991
CC(OC(=O)C1CCN(c2ccc(C(F)(F)F)cn2)CC1)C(=O)NC1CCCCC1C (stereo not given)	-11.6	-5.1	-2.5	-2.2	.	6261
C#CCOC(=O)Nc1cccn(Cc2c(Cl)cccc2Cl)c1=O	11.2	-3.4	-5.4	-2.7	17.7	16958*
CC(C)c1[nH]nc2c1C(c1cccs1)C(C#N)=C(N)O2 (stereo not given)	-3.6	-5.5	1.9	-3.5	-3.3	20949*
O=C1NC(=O)C2(Cc3ccccc3N3CCCC32)C(=O)N1c1cccc(Cl)c1 (stereo not given)	6.7	0.6	1.0	?	-10.8	20287*
O=C(CCC(=O)Nc1ccccc1Cl)N/N=C1\CCCc2ccccc21	-2.2	-3.1	-3.0	-0.3	-4.8	2237
COc1ccc(-c2ccc(-c3noc(-c4cccs4)n3)c(OC)n2)cc1	-32.9	-5.0	1.4	0.8	-7.7	3524
CCN1CCN(c2ncnc3c2oc2nc(C(C)C)c4c(c23)CCC4)CC1	.	.	.	.	36.8	.
SMILES	MazF activator	BoNT-F LC inh	Anthrax LF prot	BoNT A protease	DUSP3 inh	Bead autofluor
COCCCNC(=O)c1ccc(S(=O)(=O)c2ccc(C)cc2)c(NC(C)=O)c1	-0.1	-12.8	-7.9	0.0	20.6	3526
CCCOc1ccc(C2C(=O)N(C3CCCCCC3)CC(=O)N2Cc2ccco2)cc1OC (stereo not given)	5.9	0.1	1.0	0.2	11.9	22488*
O=C1C(Cl)=C(NCC2CCCO2)C(=O)N1Cc1ccccc1 (stereo not given)	-5.5	-2.2	-1.0	?	-3.6	20284*
O=c1oc2c(O)cccc2cc1-c1nc2ccccc2[nH]1	i	?	-0.1	-4.8	-5.7	4125
c1ccc(-c2cc3nc(NCc4cccs4)nc(NCc4ccc5occc5c4)c3s2)cc1	.	-6.5	5.1	1.6	.	2936
COc1ccc(Cn2c(SCc3ccc(C)cc3)nc3cc(OC)c(OC)cc3c2=N)cc1Cl	-65.6	-4.5	-2.1	-1.2	29.9	16606*
O=C(CSCC(=O)N1CCCCC1)OCC(=O)c1c[nH]c2ccccc12	9.4	18.3	47.3*	33.2*	-12.1	16086
CC(=O)N1CCc2[nH]c3ccccc3c2C1	1.4	-5.2	-2.9	-2.3	28.7	17082*
